Data as given in PubChem BioAssay AID1918969 (ICCB-Longwood Screening Facility, Harvard Medical School, 2023).
“And” between values parts separate entries of the source, which are not always exact repeats. Equal entries are not always repeated. The whole screen tested about 190,000 compounds, of which about 280 (0.15%) were called active. Shown is part of a subset that was picked to be rich in actives. Unmarked numbers belong to inactive results. Cut-off read from the data, not from the text of the source: active = inhibition above about 27% (passing the limit was not always enough); inactive = the rest.

tested on: HCMV UL50-UL53 nuclear egress complex (human cytomegalovirus); experiment: HCMV nuclear egress complex disruptors – biochemical, HTRF (AID 1918969); conditions: HTRF UL50-UL53 interaction, normalized percent inhibition; stronger effect = higher value; concentration not given here

SMILES | inhibition
COc1cc(OC)cc(C(=O)N2N=C(c3c(-c4ccccc4)c4cc(Br)ccc4[nH]c3=O)CC2c2ccco2)c1 (configuration not stated) | 0.4%
CCc1nn(CC(=O)NCC2CCCO2)c(=O)c2cc3ccccc3n12 (configuration not stated) | -52.3%
CC(C)(Oc1ccc(Cl)cc1)C(=O)OCCN1CCCC1=O | 16.4%
CC(=O)N1c2ccc(S(=O)(=O)N3CCN(c4nc5ccccc5n5cccc45)CC3)cc2CC1C (configuration not stated) | -16.8%
CC1CCN(S(=O)(=O)c2ccc3ncn(CC(=O)N4CCCCC4C)c(=O)c3c2)CC1 (configuration not stated) | 3.7%
O=S(=O)(Nc1ccc(-c2ccc(N3CCCCC3)nn2)cc1)c1ccc(F)cc1F | -38.3%
CCn1c(=O)c(=O)n(CC)c2cc(N3CCCCC3)c(NC(=O)c3cccc(F)c3)cc21 | -3.5%
O=C(COC(=O)Cc1ccc(F)cc1)Nc1ccccc1 | 1.8%
CCOc1ccc(/C=C2\SC(=O)N(CCNC(=O)c3c(CC)noc3C)C2=O)cc1OC | -3.2%
Cc1cc(C)c(C(N)=O)c(=O)[nH]1 | -10.3%
O=C(Cc1csc(NC(=O)NC2CCCC2)n1)NCCc1c[nH]c2ccccc12 | -1.1%
O=C(OCc1nc2ccccc2s1)c1coc2ccccc2c1=O | 54.6% (active)
COc1cc(-c2noc(-c3ccccc3)n2)ccc1OCC(=O)Nc1ccc(F)cc1 | -31.7%
O=C(c1c(F)c(F)c(F)c(F)c1F)N(CCO)Cc1ccccc1 | -6.4%
CCOC(=O)c1noc2ncnc(N(CC)c3ccccc3)c12 | -26.1%
COc1ccc(-c2cc(C3CC3)nc3sc(C(N)=O)c(N)c23)cc1 | -38.3%
N#CCSc1nnc(-c2ccccc2)c2ccccc12 | -26.2%
Cc1ccc(S(=O)(=O)N(C)CC(=O)OCc2nc3ccccc3s2)cc1 | -25.9%
CC(=O)Nc1ccc(N2C(=O)c3cc(C)nn3CC2(C)C(=O)NCc2ccc(Cl)cc2)cc1 (configuration not stated) | -1.4%
C/C(=N\O)C(C)(C)Nc1ccccc1 | 24.2%
Cc1c2cnn(CC(=O)NCc3ccco3)c(=O)c2c(C)n1Cc1ccccc1 | -1.5%
CCOC(=O)C1C(=O)CC(=O)C(C(=O)OCC)C1c1ccccc1 (configuration not stated) | -6.9%
CCOc1cc(C=C2C(=O)NC(=O)NC2=O)ccc1OCCOCCOc1ccc(C)cc1 | 45.8% (active)
C=CCn1c(=O)c(C(=O)NCc2ccc3c(c2)OCO3)c(O)c2ccccc21 | -23.4%

SMILES | inhibition
COc1ccccc1N1CCN(C(=O)Cc2csc(NC(=O)Nc3ccccc3)n2)CC1 | -7.3%
O=C(CC(c1ccccc1)c1ccccc1)NCc1ccco1 | 13.4%
Cc1ccc(S(=O)(=O)N/N=C2/CSCC2NC(=O)c2ccccc2)cc1 (configuration not stated) | -22.7%
CCOC(=O)/C(C#N)=C/Nc1ccccc1 | -4.4%
CCOC(=O)C(C(=O)c1ccccc1)C1(O)C(=O)c2ccccc2C1=O (configuration not stated) | 94.1% (active)
CCOC(=O)N1CCCC1C(=O)O (configuration not stated) | -17.9%
NC(=O)c1ccc2c3c(cccc13)CC2 | -30.8%
COc1ccc(C(=O)CSc2nc3nc[nH]c3c(=O)[nH]2)cc1 | -13.4%
COc1ccc(C2CC2/C(C)=N/O)cc1 (configuration not stated) | -8.3%
CC(Nc1nc(N2CCCC2)nc2ccccc12)c1ccccc1 (configuration not stated) | 38.8% and -22.4%
COc1cc(C=C2C(=O)NC(=O)NC2=O)ccc1OCCOc1ccc([N+](=O)[O-])cc1 | 1.5%
O=C(Nc1ccc2oc(-c3ccccc3Br)nc2c1)c1cccc([N+](=O)[O-])c1 | 7%
O=C(CCc1nc2ccccc2s1)OCC(=O)c1ccco1 | -34.2%
CCOC(=O)c1c(C)oc2nc(COc3ncnc4c3cnn4-c3ccccc3)nc(N)c12 | -27.9%
COc1ccc(OC)c(NC(=O)Cn2cnc3c2c(=O)n(C)c(=O)n3C)c1 | -4.9%
CCn1c(=O)c(=O)n(CC)c2cc(N3CCCCC3)c(NC(=O)c3ccc(Cl)cc3)cc21 | 62.9% (active)
CCCCCC#CCC#CCCCCCCCC(=O)O | -8.8%
COc1ccc(NC(=O)CCCSc2nc3sc(C)c(C)c3c(=O)[nH]2)cc1 | -2.2%
Nc1nc(N)nc(SCC(=O)N2CCCC2)n1 | -9.6%
CC1(C)Cc2cccc(Oc3ncnc4sccc34)c2O1 | -13%
Cc1ccc(NC(=O)Cn2cnc3ccc(S(=O)(=O)N4CCC(C)CC4)cc3c2=O)cc1F | -4.6%
CC(C)CSc1nccn2nc(-c3ccc(Cl)cc3)cc12 | 15.5%
COc1ccc(C2CC(=O)C3=C(C2)NC(C)=C(C(=O)Nc2ccc(C)cc2)C3c2ccccc2)cc1OC (configuration not stated) | -11.7%
